For some assays here: Measured potencies and affinities stand elsewhere. Calls of active or inactive are those of the source. Unless noted, cut-off not given; nearly all actives show IC50 up to about 0.98 µM.
Tested on: not listed separately
Test: inhibition of 3D7 malaria parasite growth – strain 3D7 (AID 2306; call rule not given here;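 further: 0% = DMSO wells and 100% = chloroquine plus artemisinin control wells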)
Conditions: P. falciparum 3D7 erythrocytic growth, LDH absorbance, 72 h; at 2 µM; active compounds read high

Row | SMILES | growth inhibition
1 | CCNc1cc(C(=O)N[C@@H](Cc2ccccc2)[C@H](O)CNCCc2ccccc2)cc(N2CCCC2=O)c1 | 92% (active)
2 | CC(CCc1ccccc1)NCC(O)c1ccc2c(c1)S(=O)(=O)c1ccccc1N2 (centres undefined) | 95% (active)
3 | Cc1cc(OCc2ccncc2)cc2c1C(=O)CC(C)(C)O2 | 99% (active)
4 | COc1ccc2ncc(F)c(CCN3CC[C@H](NCc4cc5c(s4)CCCN5)[C@H](O)C3)c2n1 | 96% (active)
5 | CNCCNCc1ccc(-c2cccc(-c3nc4ccc(C(F)(F)F)cc4[nH]3)c2)cc1 | 98% (active)
6 | CN1CCC(C(=O)Nc2cccc(-c3ccc(-c4nc5ccc(C(F)(F)F)cc5[nH]4)s3)c2)CC1 | 101% (active)

Biological target: Calcium-dependent protein kinase 1 (Plasmodium falciparum (isolate 3D7)) (UniProt P62344)
Test: PfCDPK1 kinase inhibitors, biochemical, TCAMS library (AID 1159585);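 further: inhibitors leave more ATP so luminescence rises with inhibition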
Conditions: recombinant PfCDPK1, Kinase-Glo ATP depletion luminescence

Calcium-dependent protein kinase 1 (Plasmodium falciparum (isolate 3D7)), sequence (P62344 whole entry, looked up): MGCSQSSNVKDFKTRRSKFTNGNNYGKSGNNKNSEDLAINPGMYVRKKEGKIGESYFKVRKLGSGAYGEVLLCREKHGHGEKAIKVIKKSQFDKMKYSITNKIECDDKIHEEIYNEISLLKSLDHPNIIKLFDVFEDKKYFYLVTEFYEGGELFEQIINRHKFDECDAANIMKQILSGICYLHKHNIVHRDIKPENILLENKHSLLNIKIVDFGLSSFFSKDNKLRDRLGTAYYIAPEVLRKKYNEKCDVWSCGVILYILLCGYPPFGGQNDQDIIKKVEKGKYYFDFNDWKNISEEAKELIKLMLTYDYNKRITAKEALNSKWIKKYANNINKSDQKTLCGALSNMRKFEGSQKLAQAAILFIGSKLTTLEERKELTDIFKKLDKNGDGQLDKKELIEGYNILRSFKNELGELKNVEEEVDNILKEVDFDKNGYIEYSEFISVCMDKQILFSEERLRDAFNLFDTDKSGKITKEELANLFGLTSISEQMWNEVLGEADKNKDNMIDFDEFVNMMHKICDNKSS

Row | SMILES | outcome
7 | Cc1cc(C2CCN(CCCCNC(=O)c3ccc(NC(=O)c4ccc(Cl)cc4)cc3)CC2)c(C)cc1OCc1cccnc1 | inactive
8 | CN1CCCN(Cc2ccc(-c3cccc(NC(=O)c4ccc(F)cc4)c3)cc2)CC1 | inactive
9 | CCCS(=O)(=O)N1CCC(CO)(Cc2ccccc2C(F)(F)F)CC1 | inactive
10 | Oc1ccc(CCNc2nc(NCCCOc3ccccc3-c3ccc(F)cc3)nc(N3CCNCC3)n2)cc1 | inactive
11 | O=C(Nc1cccc(-c2cccc(-c3nc4ccccc4[nH]3)c2)c1)N[C@@H]1C[C@H]1c1ccccc1 | inactive
12 | O=C(Nc1ccc(-c2cccc(-c3nc4ccc(C(F)(F)F)cc4[nH]3)c2)cc1)c1cccnc1 | inactive
13 | COc1ccc(Cl)cc1S(=O)(=O)Nc1cccc(CCN2CCC(N3CCCCC3)CC2)c1 | inactive
14 | COc1ccc(-n2ccnc2SCC(=O)Nc2cc(C)ccc2C)c(OC)c1 | inactive
